Where “and” joins values, the source holds several entries; their conditions need not be identical. Equal values may be shown once. Among all 16,000 compounds or so, about 4,000 (25%) were called active. Roughly 26% stayed inconclusive and do not appear here. Calls follow the shape of the dose curve; as a rule, active = well fitted curve in the direction sought with a large enough effect; inconclusive = small, poorly fitted or top-dose-only effect, or effect the other way; inactive = no such curve, though single readings can be large or run the other way. A selection follows. Where a structure was tested more than once in an assay, its records may differ in their call.
% is scaled to controls: 0 for no effect and ±100 for the full control effect.

The target of the experiment is Cytochrome P450 2C9 (Homo sapiens) (UniProt P11712). As to the kind of experiment: Cytochrome panel assay with activity outcomes. The note with it: recombinant CYP, pro-luciferin dealkylation, luminescence, p450-cyp2c9; series mostly up to 57.1 µM; activity, negative = inhibition: at the top concentration.
Cytochrome P450 2C9 (Homo sapiens), sequence (P11712 whole entry, looked up): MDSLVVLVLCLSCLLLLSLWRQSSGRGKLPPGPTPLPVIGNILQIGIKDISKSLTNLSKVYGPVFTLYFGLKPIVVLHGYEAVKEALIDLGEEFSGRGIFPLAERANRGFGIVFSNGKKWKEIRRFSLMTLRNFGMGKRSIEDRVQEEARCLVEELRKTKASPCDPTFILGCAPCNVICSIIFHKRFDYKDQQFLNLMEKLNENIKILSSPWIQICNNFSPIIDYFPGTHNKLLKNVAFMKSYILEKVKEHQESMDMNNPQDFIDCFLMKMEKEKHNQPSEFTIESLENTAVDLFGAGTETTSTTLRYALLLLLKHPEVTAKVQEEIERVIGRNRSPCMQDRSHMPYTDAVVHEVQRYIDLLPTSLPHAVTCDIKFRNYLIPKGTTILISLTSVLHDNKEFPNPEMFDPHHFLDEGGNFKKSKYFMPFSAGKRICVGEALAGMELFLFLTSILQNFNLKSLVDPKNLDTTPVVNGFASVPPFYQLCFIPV
Consider `Cc1ccccc1-n1c(O)c(C=Nc2ccc(N(C)C)cc2)c(=O)[nH]c1=O`, for which the “activity, negative = inhibition” value was -24.5% (inactive).

With `CC1(C)CCC(C)(C)c2c1ccc(O)c2Cc1c(O)ccc2c1C(C)(C)CCC2(C)C`, the “activity, negative = inhibition” value is -17.2% [at 11.4 µM] (inactive).

As to `Cc1cc(OCC(=O)OC(C)C)c2c3c(c(=O)oc2c1)CCCC3`, the AC50 (usually the concentration giving half of the maximal activity seen) was 2000 nM (active).

Consider `CCN1CCN(S(=O)(=O)c2ccc(Cl)nc2)CC1`, for which the “activity, negative = inhibition” value is 16% (inactive).

On to `C[C@H]1CC[C@]2(OC1)O[C@@H]1C[C@@H]3[C@@H]4CC[C@H]5C[C@@H](O)CC[C@]5(C)[C@@H]4CC(=O)[C@@]3(C)[C@H]1[C@@H]2C`, for which the activity, negative = inhibition was 13.6% [at 25.6 µM] (inactive).

Consider `C[C@H](N[C@@H](C)CCc1ccccc1)[C@H](O)c1ccc(O)cc1`, for which the “activity, negative = inhibition” value was -17.1% (inactive).

Regarding `Cc1nnc2ccc(-c3cccc(C(F)(F)F)c3)nn12`, the activity, negative = inhibition result was “inactive”.

On to `O[C@H](CN1CC1)[C@@H](O)CN1CC1`, for which the “activity, negative = inhibition” value is 4% [at 11.4 µM] (inactive).

As to `CCOc1ccc(C2C(C#N)=C(N)Oc3c2c(=O)oc2ccccc32)cc1` (stereo not drawn), the AC50 was 22.4 nM (active).

As for `CN1[C@@H]2CC[C@H]1CC(NC(=O)c1nn(C)c3ccccc13)C2` (stereo partly drawn), the “activity, negative = inhibition” value is -3.75% (inactive).

`O=C(Oc1ccccc1)N1CCC2(CCCN(Cc3nccs3)C2)CC1`: the “activity, negative = inhibition” value was -16.6% (inactive).

Take `C[C@]12CC[C@@H]3[C@H](CCC4=CC(=O)CC[C@]43C)[C@]1(O)CC[C@@]2(O)C(=O)CO`: the “activity, negative = inhibition” value is -5.6% [at 11.4 µM] (inactive).

For `CC(=O)OC1=CC2=CC[C@H]3[C@H]4CCC(=O)[C@@]4(C)CC(=O)[C@]3(S)[C@]2(C)CC1`, the activity, negative = inhibition was 4.96% [at 11.4 µM] (inactive).

For `C=C1CC[C@H](O)C/C1=C/C=C1\CCC[C@]2(C)[C@H]1CC[C@H]2[C@@H](C)CCCC(C)C`, the activity, negative = inhibition was 1.21% [at 25.6 µM] (inactive).

As to `C[C@@]12CC[C@H]3[C@@H](CC[C@@H]4C[C@H]5S[C@H]5C[C@]43C)[C@H]1CC[C@H]2O`, the AC50 was 5.01 nM (active).

As to `CN(C(=O)Cc1ccccc1)[C@H](CN1CCCC1)c1ccccc1`, the “activity, negative = inhibition” value was -8.81% (inactive).

In the case of `O=C(O)C1=CCCN(CCOC(c2ccc(C(F)(F)F)cc2)c2ccc(C(F)(F)F)cc2)C1`, the AC50 is 2510 nM (active).

Take `O=C(O)C(=O)Cc1ccc2c(c1)OCO2`: the activity, negative = inhibition is 25.4% [at 11.4 µM] (inactive).

As for `O=C(Oc1ccc(S(=O)(=O)F)cc1F)c1ccccc1Cl`, the “activity, negative = inhibition” value is -12.2% [at 11.4 µM] (inactive).

`COc1cc2c3cc1Oc1c(O)c(OC)cc4c1[C@@H](Cc1ccc(cc1)Oc1cc(ccc1O)C[C@H]3N(C)CC2)N(C)CC4`: the “activity, negative = inhibition” value is 2.87% [at 11.4 µM] (inactive).

Regarding `C[C@@H]1CC[C@@H]2N(C1)C[C@H]1[C@@](O)([C@H](O)C[C@]3(O)[C@H]4CC[C@H]5[C@]6(O)O[C@]4(C[C@]13O)[C@@]5(C)CC[C@@H]6O)[C@@]2(C)O`, the “activity, negative = inhibition” value is -2.76% [at 11.4 µM] (inactive).

For `CCN(CC)C1=NC(=[N+](CC)CC)c2ccccc21`, the “activity, negative = inhibition” value is -31.7% (inactive).

In the case of `CC(=O)c1ccc2c(c1)N(CCCN(C)C)c1ccccc1S2`, the “activity, negative = inhibition” value was 20.6% [at 25.6 µM] (inactive).

As for `CSCC[C@@H](N)P(C)(=O)O`, the activity, negative = inhibition is 21.1% [at 11.4 µM] (inactive).

With `C=CCO[C@@H](Cn1ccnc1)c1ccc(Cl)cc1Cl`, the AC50 was 100 nM (active).

For `Cc1cc(OC(=O)CCCNC(=O)OC(C)(C)C)c2c3c(c(=O)oc2c1)CCC3`, the AC50 is 11200 nM (active).

In the case of `CCc1ccc(CCN2CCCCC2)nc1`, the activity, negative = inhibition is -14.9% [at 11.4 µM] (inactive).

Consider `NCCP(=O)(O)O`, for which the activity, negative = inhibition was 4.14% [at 11.4 µM] (inactive).

`O=C1NC(=O)N(CCNc2ncc(C(F)(F)F)cc2Cl)C(=O)C1/C=N/OCc1c(F)cccc1Cl` (stereo not drawn): the AC50 was 794 nM (active).

Regarding `CNC(=S)NC1CC2CCCC(C1)N2CC(C)C` (stereo not drawn), the “activity, negative = inhibition” value was -4.41% (inactive).

On to `CCCN1CCC[C@@H]2Cc3nc(N)ncc3C[C@H]21`, for which the “activity, negative = inhibition” value was -20.2% (inactive).

Take `CC[C@@H]1[C@@H]2C[C@H]3[C@H]4N(C)c5ccccc5[C@@]45C[C@@H]([C@@H]2[C@@H]5O)N3[C@H]1O`: the activity, negative = inhibition entry is “inactive”.

Regarding `O=C(O)c1cc[c]([Hg][S]c2ncnc3nc[nH]c23)cc1`, the AC50 is 1260 nM (active).

Take `CC[C@H](CO)NC(=O)[C@@H]1C=C2c3cccc4c3c(cn4C)C[C@@H]2N(C)C1`: the “activity, negative = inhibition” value was -11.5% (inactive).

As for `COc1cc2c(cc1OC)[C@@H]1C(=O)c3ccc4c(c3O[C@@H]1CO2)C=CC(C)(C)O4`, the activity, negative = inhibition result was “inactive”.

With `CCC(COC(=O)NC)NC(=O)Oc1ccccc1` (stereo not drawn), the “activity, negative = inhibition” value was 21.5% (inactive).

Take `CC[N+](C)(C)c1cccc(O)c1`: the “activity, negative = inhibition” value was 6.93% (inactive).

Consider `C[C@@H](Cc1cccc(C(F)(F)F)c1)NCCCc1ccccc1`, for which the “activity, negative = inhibition” value is -1.99% (inactive).

Take `COC(=O)[C@@H]1c2cc3c(c(O)c2[C@@H](O)C[C@]1(C)O)C(=O)c1c(O)cc2c(c1C3=O)O[C@H]1O[C@@]2(C)[C@@H](O)[C@H](N(C)C)[C@H]1O`: the activity, negative = inhibition was -12.9% [at 11.4 µM] (inactive).

Take `N[C@H](CCCP(=O)(O)O)C(=O)O`: the “activity, negative = inhibition” value was -3.94% (inactive).

On to `C=C[C@@H]1CN2CC[C@H]1C[C@H]2[C@H](O)c1ccnc2ccccc12`, for which the activity, negative = inhibition is -2.06% [at 11.4 µM] (inactive).

With `C[C@H]1CC[C@@]2(NC1)O[C@@H]1C[C@@H]3[C@@H]4CC=C5C[C@@H](O)CC[C@]5(C)[C@@H]4CC[C@]3(C)[C@H]1[C@@H]2C`, the “activity, negative = inhibition” value is -1.5% [at 11.4 µM] (inactive).

Turning to `CC(C)(C)NC[C@@H](O)COc1cccc2[nH]c(C#N)cc12`, the “activity, negative = inhibition” value was -27.6% (inactive).

In the case of `COc1cc2c(cc1O)C[C@@H]1c3c(cc(O)c(OC)c3-2)CCN1C`, the “activity, negative = inhibition” value is -4.78% [at 11.4 µM] (inactive).

Take `C=C1C(O)(c2ccccc2)C2CC[N+]1(C)CC2` (stereo not drawn): the “activity, negative = inhibition” value was 35.1% (inactive).

With `C[C@@]12CC[C@H](O[C@@H]3O[C@H](CO)[C@@H](O)[C@H](O)[C@@H]3O)C[C@@H]1CC[C@H]1[C@H]2CC[C@@]2(C)[C@@H](C3=CCOC3=O)CC[C@]12O`, the activity, negative = inhibition is 2% [at 11.4 µM] (inactive).

Regarding `CCCc1cc2c(n1Cc1cccc(Cl)c1)C(C)C1CN(C(=O)c3ccccc3)C(C)(C(=O)OC)C21` (stereo not drawn), the half-maximal activity concentration (AC50) is 5010 nM (active).

On to `Cc1cc(OCc2ccc([N+](=O)[O-])cc2)c2c3c(c(=O)oc2c1)CCCC3`, for which the AC50 was 141 nM (active).

Take `COC[C@H]1OC(=O)c2coc3c2[C@@]1(C)C1=C(C3=O)[C@H]2CCC(=O)[C@@]2(C)C[C@H]1OC(C)=O`: the “activity, negative = inhibition” value was 7.54% (inactive).

On to `C[C@@H](Cc1ccc(OCC(=O)O)cc1)NC[C@H](O)c1cccc(Cl)c1`, for which the half-maximal activity concentration (AC50) entry is “inactive and 6.31 µM (active)”.

As to `C[C@]12CC[C@H](O)C[C@@H]1CC[C@H]1[C@H]2CC[C@]2(C)[C@H](C(=O)CO)CC[C@@H]12`, the AC50 was 25100 nM (active).

As for `COC(=O)[C@H]1C(=O)c2ccccc2O[C@@](C(=O)OC)(c2ccccc2)[C@@H]1c1ccccc1`, the activity, negative = inhibition was -6.83% [at 11.4 µM] (inactive).

In the case of `CCN1CCN(c2ccc(NC(=O)C(C)C)cc2Cl)CC1`, the activity, negative = inhibition result is “inactive”.

The values above are taken from PubChem BioAssay AID1851 (National Center for Advancing Translational Sciences (NCATS), 2009).
